Measured values from PubChem BioAssay.
Inconclusive results are not listed. Active and inactive are the calls of the source. Rule as the data show it, unless noted: active = inhibition above about 30%; inactive = the rest.

Key:
[1] = reducers of endogenous Her2 protein level, primary screen, SKBR3 breast tumor cells, AlphaScreen, ATP viability (AID 461;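 active = Her2 level under about 52% in both replicate screens, with viability over 70% of control, limit read from the data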;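 as to Her2 level: lower value means less Her2 protein in the cells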;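 as to viability: percent of carrier control wells set as 100% viability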); settings: 18-24 h, measured here: SKBR3 viability, ATP luminescence, at 10 µM
[2] = target: Receptor tyrosine-protein kinase erbB-2 (Homo sapiens) (UniProt P04626); test: as above; settings: 18-24 h, at 10 µM, stronger effect = lower value
Receptor tyrosine-protein kinase erbB-2 (Homo sapiens), sequence (P04626 whole entry, looked up): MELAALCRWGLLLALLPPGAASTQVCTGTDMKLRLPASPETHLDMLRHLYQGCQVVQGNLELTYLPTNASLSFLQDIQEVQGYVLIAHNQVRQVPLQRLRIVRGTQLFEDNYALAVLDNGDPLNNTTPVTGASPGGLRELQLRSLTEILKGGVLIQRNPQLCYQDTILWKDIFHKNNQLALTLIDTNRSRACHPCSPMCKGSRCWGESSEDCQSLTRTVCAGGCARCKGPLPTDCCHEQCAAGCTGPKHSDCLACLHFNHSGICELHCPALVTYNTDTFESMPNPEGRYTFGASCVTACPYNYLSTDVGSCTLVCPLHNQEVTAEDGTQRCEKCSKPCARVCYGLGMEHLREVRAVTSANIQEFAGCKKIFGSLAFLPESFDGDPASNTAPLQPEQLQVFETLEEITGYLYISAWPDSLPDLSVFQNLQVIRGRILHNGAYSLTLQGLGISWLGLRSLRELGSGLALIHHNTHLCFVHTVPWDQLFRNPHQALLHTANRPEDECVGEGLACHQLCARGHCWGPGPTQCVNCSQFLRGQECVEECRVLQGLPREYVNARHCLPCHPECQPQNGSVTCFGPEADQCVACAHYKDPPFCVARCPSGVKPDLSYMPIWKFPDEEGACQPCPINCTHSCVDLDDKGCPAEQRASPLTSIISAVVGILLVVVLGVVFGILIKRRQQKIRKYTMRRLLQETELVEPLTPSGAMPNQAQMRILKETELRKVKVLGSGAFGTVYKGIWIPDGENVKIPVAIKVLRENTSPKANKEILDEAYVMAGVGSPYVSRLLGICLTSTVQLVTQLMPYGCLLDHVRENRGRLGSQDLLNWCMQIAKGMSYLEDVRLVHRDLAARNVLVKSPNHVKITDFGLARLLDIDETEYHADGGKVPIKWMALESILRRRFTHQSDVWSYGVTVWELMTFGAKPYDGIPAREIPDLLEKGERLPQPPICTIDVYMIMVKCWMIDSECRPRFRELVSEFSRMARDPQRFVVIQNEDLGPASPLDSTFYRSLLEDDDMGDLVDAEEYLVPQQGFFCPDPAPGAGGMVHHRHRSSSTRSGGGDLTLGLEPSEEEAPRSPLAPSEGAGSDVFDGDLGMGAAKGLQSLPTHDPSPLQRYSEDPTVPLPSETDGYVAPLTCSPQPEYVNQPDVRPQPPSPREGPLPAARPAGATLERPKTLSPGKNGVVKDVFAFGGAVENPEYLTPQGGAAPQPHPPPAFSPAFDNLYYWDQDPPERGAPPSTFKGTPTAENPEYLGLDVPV

[3] = SK-BR-3 cell growth inhibitors, pilot screen, 24 h, human (AID 572;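 active = viability at or below 10% of carrier control in both of two separate runs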;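 also: compound exposure lasted between 18 and 24 h rather than exactly 24 h; 100% = carrier-treated control wells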); settings: SK-BR-3 viability, CellTiter-Glo luminescence, at 10 µM, stronger effect = lower value
[4] = HUVEC growth inhibition – cell-based, human, primary screen (AID 575;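 active = viability at or below 30% in both replicate assays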;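 also: 100% = median of untreated cell wells with 0.1% DMSO on each plate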); settings: HUVEC proliferation, CellTiter-Glo luminescence, 72 h; at 10 µM; stronger effect = lower value
[5] = growth inhibitors of H69AR lung tumor, primary screen, human, duplicate replicates (AID 580;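 active = viability at or under a set limit in both replicates, limit being median viability minus 3 SD, cut at about 48% in these data, passing the limit was not always enough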;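 also: 100% = mean luminescence of untreated wells and 0% = no signal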); settings: H69AR lung tumor cells viability, ATP luminescence, 72 h; at 10 µM; stronger effect = lower value
[6] = reversal of MRP1-mediated doxorubicin resistance, pilot screen, H69AR cells, doxorubicin co-treatment (AID 601;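 active = viability loss from added drug above about 55%, and viability with drug at most 40%, in both replicates, limit read from the data, passing the limit was not always enough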); settings: CellTiter-Glo, 72 h, at 10 µM; for differential viability (reversal): stronger effect = higher value
[7] = 384-well plate pilot, post-Golgi transport modulator project, inhibition of yeast transport mutant growth (AID 636; in the data active = inhibition above about 31%); settings: absorbance 615 nm, about 18 h, stronger effect = higher value
[8] = growth suppression of yeast trafficking mutant, preliminary HTS, modulators of trafficking downstream of Golgi apparatus project, 1536-format plate, OD 615 nm (AID 637); settings: yeast transport mutant growth, absorbance 615 nm, 18 h; stronger effect = higher value
[9] = OD615 S. cerevisiae growth inhibition, permissive medium, pilot counter-assay, permissive growth control for S. cerevisiae lifespan shortening project (AID 705;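 active = growth inhibition above 25% in both replicates, a cutoff set 3 SD above the mean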); settings: OD615, 24 h, at 10 µM, stronger effect = higher value
[10] = Restrictive medium S. cerevisiae growth inhibition, OD615, pilot screen of yeast lifespan reduction project, restrictive growth control (AID 706;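 active = growth inhibition above a set limit, 3 SD over mean compound inhibition, in both replicates, cut at about 43% in these data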;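 also: modified DeaD lifespan yeast strain shifted to restrictive glucose medium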); settings: OD615, 48 h, at 10 µM, stronger effect = higher value
[11] = viability gain of MRP-1-high H69AR cells under doxorubicin, pilot screen, MRP-1 activator project, CellTiter-Glo, duplicate (AID 807;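 active = viability increase at or above a cutoff of the median across tested compounds plus 3 SD, cut at about 8.5% in these data, passing the limit was not always enough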;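 also: compound pretreatment 18-22 h then 72 h combined with doxorubicin; 0% = doxorubicin alone and 100% = vehicle without doxorubicin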); settings: H69AR viability with doxorubicin, CellTiter-Glo luminescence; at 10 µM; stronger effect = higher value
[12] = growth suppression of beta-catenin knockout HCT116, pilot screen, human colon tumor cells (AID 823;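 active = cell viability at or below a set limit in both duplicate runs, the limit being the all-compound median minus 4 SD, cut at about 23% in these data, passing the limit was not always enough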;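 also: 0% = wells killed by 20 µM Hyamine and 100% = untreated DMSO cell wells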); settings: CellTiter-Glo, 60 h, at 10 µM, stronger effect = lower value
[13] = growth suppression of PTEN-deleted HCT116, pilot screen, cell-based, HCT116 clonal line, CellTiter-Glo (AID 824;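 active = viability at or below 27.92% in each of two runs, the all-compound median minus 4 SD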;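 also: 0% = 20 µM Hyamine control and 100% = vehicle cell control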); settings: 60 h, at 10 µM, stronger effect = lower value
[14] = inhibitors of the yeast RAM network, pilot screen, dse1pr::URA3 reporter, 5-FOA selection (AID 869;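 active = inhibition over a set limit, the all-compound mean plus 3 SD, in both replicate runs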;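 also: 0% = DMSO wells with no growth and 100% = 10 µM 1-NA-PP1 with full growth; RAM network block rescues cells from 5-FOA so hits raise OD615 growth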); settings: S. cerevisiae dse1pr::URA3 5-FOA growth, OD615, 2 d; at 10 µM; stronger effect = higher value; strain carries analog-sensitive mutant Cbk1 kinase
[15] = RAM signaling pathway blockade in yeast – S. cerevisiae, Pdr1DBD-CYC8 efflux-inhibited sensitized strain, primary screen (AID 1298;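 active = RAM network inhibition above 8.4% in each of two replicates, 3 SD over the compound average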;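 also: 0% = DMSO untreated cells without growth and 100% = 10 µM 1-NA-PP1 full growth; higher means more yeast growth rescued from 5-FOA killing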); settings: S. cerevisiae cbk1-as DSE1-URA3 strain, 5-FOA growth OD615, 2 d; at 50 µM; stronger effect = higher value
[16] = H69AR cells + 2 uM doxorubicin, measured here: viability with 2 uM doxorubicin, stronger effect = lower value
[17] = H69AR cells, compound alone cytotoxicity

O=c1c(-c2ccccc2)coc2c(CN3CCOCC3)c(O)ccc12
inactive: Her2 level [2] 105% | viability [3] 110% | viability [4] 96.4% | viability [5] 99% | differential viability (reversal) ([6]; H69AR cells + 2 uM doxorubicin) -1.39% | inhibition [7] 0.95% | inhibition [8] -7.87% | growth inhibition [9] -9.23% | growth inhibition [10] 4.11% | viability increase [11] -4.13% | viability [12] 91.7% | viability [13] 99.7% | inhibition [14] 0.58% | RAM network inhibition [15] -0.61%
99%: viability [6, 17]
110%: viability [1]
100%: viability [6, 16]

COc1ccc(-c2cnc(SCC(=O)Nc3ccc4c(c3)OCO4)n2Cc2ccco2)cc1
102%: viability [1]
83.4%: viability [6, 17]
93.1%: viability [6, 16]
inactive: Her2 level [2] 70.5% | viability [3] 102% | viability [4] 76.9% | viability [5] 83.4% | differential viability (reversal) ([6]; H69AR cells + 2 uM doxorubicin) -9.64% | inhibition [7] 0.39% | inhibition [8] -6.03% | growth inhibition [9] 1.77% | growth inhibition [10] 10.1% | viability increase [11] -3.05% | viability [12] 67.4% | viability [13] 67.4% | inhibition [14] 1.66% | RAM network inhibition [15] 0.61%

CC1CCc2nn(CC(=O)NCc3ccc(F)cc3)cc2C1 (stereo not given)
93.6%: viability [6, 16]
inactive: Her2 level [2] 102% | viability [3] 122% | viability [4] 79.4% | viability [5] 89.4% | differential viability (reversal) ([6]; H69AR cells + 2 uM doxorubicin) -4.28% | inhibition [7] -0.51% | inhibition [8] -2.33% | growth inhibition [9] -3.91% | growth inhibition [10] 8.68% | viability increase [11] -2.02% | viability [12] 86.4% | viability [13] 87.6% | inhibition [14] -0.73% | RAM network inhibition [15] 1.16%
122%: viability [1]
89.4%: viability [6, 17]

COC(=O)c1cc(OC)c(OC)cc1NC(=O)c1ccc(Br)o1
93%: viability [6, 16]
85.5%: viability [1]
inactive: Her2 level [2] 84% | viability [3] 85.5% | viability [4] 101% | viability [5] 87.6% | differential viability (reversal) ([6]; H69AR cells + 2 uM doxorubicin) -5.39% | inhibition [7] 0.13% | inhibition [8] 3% | growth inhibition [9] -14.5% | growth inhibition [10] -3.21% | viability increase [11] -0.2% | viability [12] 96% | viability [13] 86.1% | inhibition [14] 3.2% | RAM network inhibition [15] 4.75%
87.6%: viability [6, 17]

Cc1ccc(S(=O)(=O)NCCSc2nnnn2-c2ccc(C(N)=O)cc2)cc1
103%: viability [6, 16]
inactive: Her2 level [2] 101% | viability [3] 116% | viability [4] 126% | viability [5] 101% | differential viability (reversal) ([6]; H69AR cells + 2 uM doxorubicin) -1.94% | inhibition [7] 0.53% | inhibition [8] -2.17% | growth inhibition [9] -3.29% | growth inhibition [10] -2.84% | viability increase [11] -1.69% | viability [12] 92.1% | viability [13] 89.8% | inhibition [14] -0.71% | RAM network inhibition [15] 1.74%
101%: viability [6, 17]
116%: viability [1]

COc1ccc(NC(=O)CSc2nnc(Cc3cccn3C)n2-c2ccc(F)cc2)cc1OC
inactive: Her2 level [2] 92.5% | viability [3] 86% | viability [4] 104% | viability [5] 94.7% | differential viability (reversal) ([6]; H69AR cells + 2 uM doxorubicin) 0.655% | inhibition [7] 0.38% | inhibition [8] 3.17% | growth inhibition [9] 3.84% | growth inhibition [10] 1.52% | viability increase [11] -3.01% | viability [12] 94.5% | viability [13] 94.2% | inhibition [14] 1.43% | RAM network inhibition [15] 2.95%
94%: viability [6, 16]
94.7%: viability [6, 17]
86%: viability [1]

COc1ccc(N(CC(=O)Nc2cc(C)ccc2C)S(=O)(=O)c2c(C)nn(C)c2C)cc1
92%: viability [1]
93.6%: viability [6, 16]
93.2%: viability [6, 17]
inactive: Her2 level [2] 114% | viability [3] 92% | viability [4] 73.8% | viability [5] 93.2% | differential viability (reversal) ([6]; H69AR cells + 2 uM doxorubicin) -0.425% | inhibition [7] -0.38% | inhibition [8] -3% | growth inhibition [9] -7.38% | growth inhibition [10] -20.5% | viability increase [11] -2.75% | viability [12] 83.8% | viability [13] 80.3% | inhibition [14] 0.14% | RAM network inhibition [15] 7.15%

CCOc1ccccc1C(=O)Nc1cc(=O)n(C)c(=O)n1C
89.9%: viability [6, 16]
89.5%: viability [1]
inactive: Her2 level [2] 88.5% | viability [3] 89.5% | viability [4] 86.8% | viability [5] 88.1% | differential viability (reversal) ([6]; H69AR cells + 2 uM doxorubicin) -1.81% | inhibition [7] -5.47% | inhibition [8] 3.5% | growth inhibition [9] -0.335% | growth inhibition [10] 2.84% | viability increase [11] -0.06% | viability [12] 103% | viability [13] 100% | inhibition [14] 0.715% | RAM network inhibition [15] -2.04%
88.1%: viability [6, 17]

CC1CCCCC1NC(=O)Cn1ncc2ccccc21 (stereo not given)
104%: viability [1]
90.4%: viability [6, 17]
85.4%: viability [6, 16]
inactive: Her2 level [2] 104% | viability [3] 104% | viability [4] 82.1% | viability [5] 90.4% | differential viability (reversal) ([6]; H69AR cells + 2 uM doxorubicin) 4.98% | inhibition [7] -2.93% | inhibition [8] 0.33% | growth inhibition [9] -12.1% | growth inhibition [10] -9.67% | viability increase [11] -1.21% | viability [12] 98.6% | viability [13] 95.7% | inhibition [14] 1.98% | RAM network inhibition [15] 0.04%

CCOC(=O)c1cccc(NC(=O)CNS(=O)(=O)c2cccs2)c1
90.4%: viability [6, 16]
inactive: Her2 level [2] 92% | viability [3] 95.5% | viability [4] 97% | viability [5] 88.3% | differential viability (reversal) ([6]; H69AR cells + 2 uM doxorubicin) -2.06% | inhibition [7] -8.36% | inhibition [8] -5.71% | growth inhibition [9] -0.595% | growth inhibition [10] -4.69% | viability increase [11] 0.66% | viability [12] 102% | viability [13] 97.7% | inhibition [14] 1.43% | RAM network inhibition [15] 0.44%
88.3%: viability [6, 17]
95.5%: viability [1]
